High-throughput results deposited in PubChem by Buhrlage Lab, Dana-Farber Cancer Institute and Novartis Institutes for BioMedical Research (Cambridge, Mass).
USP28 inh = inhibitors of human USP28 deubiquitinase; purified USP28, Ub-rhodamine cleavage fluorescence, 30 min; 47,000 compounds, 3% hits; AID 1645857, 2021; inhibition, % at 25 µM; Ubiquitin carboxyl-terminal hydrolase 28 (Homo sapiens), Q96RU2
OTUD3 block = inhibitors of human OTUD3 deubiquitinase | 47,000 compounds, 0.7% hits | purified OTUD3, Ub-rhodamine fluorescence, 2 h | inhibition, % at 25 µM | AID 1645858, 2021
An asterisk follows results filed as active; . = no result given. Compounds with a hit are over-represented: about 3.4% of the library has one in this group of screens. Cut-off read from the data, not from the text of the source: active = inhibition above about 30%; inactive = the rest.

SMILES | USP28 inh | OTUD3 block
CCCCCC1OC(=O)c2c(C)cccc2Oc2ccc(O)c(CO)c2/C=C/C1O (stereo unspecified) | 47* | 20
CCOC(=O)c1cc(NC(=O)c2ccc(F)cc2)ccc1N1CCOCC1 | . | -2
Cc1nc(-c2noc(-c3ccncc3)n2)cn1CC(=O)NC1CCCCC1 | -7 | -1
CCN1CCC2(CN(CCOC)CC23CCN(C(=O)Nc2ccccc2)CC3)C1=O (stereo unspecified) | -23 | -4
CN1c2ccccc2CN(S(C)(=O)=O)CC1Cc1ccccc1 (stereo unspecified) | -3 | -4
CCN1CCC2(CN(C(C)=O)CC23CCN(C(=O)NCc2cccc(OC)c2)CC3)C1=O (stereo unspecified) | 8 | 10
COc1ccc(CCNC(=O)c2cnc3sc4c(n3c2=O)CCCC4)cc1OC | 40* | -6
CN(C)C(=O)[C@@H]1C[C@@H]2CN(C(=O)Nc3ccccc3)CCN2[C@@]12C(=O)N(C)c1ccccc12 | 1 | 8
CCn1c(=O)c(=O)[nH]c2cc(C(=O)Nc3cccc(-c4csc(C)n4)c3)ccc21 | 75* | -3
CC(=O)c1cccc(S(=O)(=O)N2CC(c3nc4ccc(C)cc4[nH]3)C2)c1 | -5 | -2
CC(C(=O)NCc1ccc(F)cc1)n1cccc1C(=O)c1ccccc1 (stereo unspecified) | 8 | 74*
O=C1CC(c2ccccc2)n2nc(NC(=O)c3ccccc3F)nc2N1 (stereo unspecified) | -5 | -2
O=C(CSc1ccc(-c2ccccc2)nn1)Nc1ccc(F)c([N+](=O)[O-])c1 | 4 | -4
Cc1cccc(C(=O)Nc2nnc(Cc3cn(C)c4ccccc34)s2)c1 | 9 | 0
O=C(COC(=O)c1ccccc1F)Nc1ccc2[nH]c(=O)[nH]c2c1 | 37* | 0
COc1ccccc1-c1nc(-c2nnn(Cc3ccccc3)c2C)no1 | 45* | 18
Cn1c(=O)c2c(ncn2CC(=O)NC2CCCc3ccccc32)n(C)c1=O (stereo unspecified) | 82* | 7
Cc1ccc(CN(C)C(=O)Cn2nc(C)c(S(=O)(=O)N3CCc4ccccc43)c2C)o1 | 16 | 5
CCOC(=O)c1csc(-c2ccc(F)cc2F)n1 | 42* | 12
CCCCN1C(=O)c2ccccc2C1Sc1ccc(OC)cc1 (stereo unspecified) | -3 | 4
CCOC(=O)c1c(C)oc2ccc(N(C(=O)c3ccncc3)S(=O)(=O)c3ccc(OCC)cc3)cc12 | 38* | -12
CCN[C@H]1C[C@@H](c2ccccc2)OC2(CCN(Cc3cnc(C)s3)CC2)C1 | -11 | -7
Cc1ccc(S(=O)(=O)Nc2nc(-c3ccc4c(c3)NC(=O)C(C)O4)c(C)s2)cc1 (stereo unspecified) | 22 | 13
O=C(CN1C(=O)c2ccccc2Sc2ccc(C(=O)N3CCCC3)cc21)Nc1ccccc1Cl | 38* | -2
Cc1nnc(Nc2ccc(C(=O)Nc3c(Cl)cccc3Cl)cc2)c2ccccc12 | 0 | -8
SMILES | USP28 inh | OTUD3 block
Cc1ccc(CSC2=NS(=O)(=O)c3ccccc3N2)cc1 | 57* | 11
COc1cc(-c2ccno2)ccc1S(=O)(=O)Nc1ccccc1Cl | 60* | 6
O=C(COc1cccc2c1CCN(Cc1cccnc1)C2=O)Nc1ccc2c(c1)OCCO2 | 90* | -5
CCn1nc(C)c(CNC(=O)c2[nH]c3ccc(C)cc3c2NC(=O)c2cccc(C)c2)c1C | 24 | 71*
CC(C)(C)n1ncc2c(=O)n(CC(=O)OCc3ccccc3)cnc21 | . | -3
COc1ccc(OC)c(CNCCCN2CCOCC2)c1 | -5 | -5
O=C(COC(=O)c1ccc(F)cc1)Nc1ccc2[nH]c(=O)[nH]c2c1 | 23 | 10
Cn1c(SCc2ccccc2)nnc1-c1csc(-c2ccccc2)n1 | 41* | 24
Cc1ncncc1C(=O)N1CCCC(c2ncc(Cc3cccc(F)c3)o2)C1 (stereo unspecified) | 14 | 21
Cc1ccc(NC(=O)CCC(=O)Nc2ccc3nc(N4CCCCC4)cc(C)c3c2)c(Br)c1 | 18 | 10
COc1ccccc1NC(=O)c1cc(S(=O)(=O)N2CCCc3ccccc32)ccc1F | 0 | 10
COc1cc(OC)cc(C(=O)Nc2n[nH]c(C)c2-c2cccc(C)c2)c1 | 27 | 1
NC(=O)Cn1c(=O)n(Cc2ccccc2)c(=O)c2c3c(sc21)CCC3 | 1 | -3
CC(C)(C)C(=O)C1C2C(=O)N(c3ccc4c(c3)OCO4)C(=O)C2C2c3ccccc3C=CN12 (stereo unspecified) | 64* | 55*
Clc1ccc(OCc2nn[nH]n2)c(Cl)c1 | -10 | -4
Cc1ccc(NC(=O)c2nnn(-c3ccccc3)n2)cc1 | 29 | -3
CC1(C)CC(=O)c2cnc3c(C(=O)NC4CCCCC4)cnn3c2C1 | -7 | 1
O=C(NCCc1cccc(F)c1)c1nc2c(s1)CCCN2C(=O)C1CC1 | 37* | 3
Cc1ccccc1NC(=O)Nc1cccc(-c2nnc(-c3ccccc3)o2)c1 | 4 | 10
O=C(Nc1ccccc1Br)c1ccn(COc2ccccc2F)n1 | 19 | -1
COc1cccc(NC(=O)CN2C(=O)C3CCCC3=Nc3ccccc32)c1 (stereo unspecified) | 13 | 8
COc1ccc(NC(=O)c2nnn(Cc3nc(-c4cccc(Cl)c4)oc3C)c2C)cc1 | 0 | -2
NS(=O)(=O)c1cccc(NCc2nc3scc(-c4ccccc4)c3c(=O)[nH]2)c1 | 48* | 10
COc1ccc(CCNC(=O)CCn2c(=O)c3ccccc3n(Cc3ccc(F)cc3)c2=O)cc1OC | 31* | 23
N#Cc1ccc(-c2ccc(S(=O)(=O)C3CCN(CC(=O)c4ccc(F)cc4)CC3)cc2)cc1 | -29 | -28
SMILES | USP28 inh | OTUD3 block
Cc1ccc(Cn2ccc(NC(=O)c3cc(-c4ccco4)on3)n2)cc1 | -86 | 5
Cc1ccccc1C(=O)N(CCOc1ccccc1)c1ccc2ccccc2c1 | . | -5
CN(C=C1NC(=O)c2ccccc2N1)CC(=O)Nc1ccc(Cl)c(Cl)c1 | 6 | -1
O=S(c1ccc2ccccc2c1)c1cnns1 (stereo unspecified) | 14 | 34*
O=C(c1ccccc1CN1CCOCC1)N1CCOCC2(C1)CN(c1ccc(F)cc1)C(=O)O2 (stereo unspecified) | 0 | 6
O=c1[nH]c(-c2cccnc2)nc2c1CN(Cc1cccnc1)CC2 | -31 | -24
COCCn1c(SCC(=O)c2ccc(NC(C)=O)cc2F)nc2ccccc21 | 19 | 21
Cc1nc2cc(NC(=O)C3CN(C(=O)c4cnccn4)C3)ccc2s1 | 54* | -1
O=C1N(Cc2ccc(F)cc2)CCN1c1ccc2c(c1)OCO2 | 48* | 12
CCc1cc2c3c([nH]c2cc1S(=O)(=O)NCc1ccccc1)CCCC3=O | 11 | -9
CC(=O)N1CCOc2cc(S(=O)(=O)N3CCCC3c3cc(C)on3)ccc21 (stereo unspecified) | 24 | -3
CCOc1ccc(NC(=O)C(Cc2ccccc2)NS(=O)(=O)c2ccc3c(c2)CCN3C(C)=O)cc1 (stereo unspecified) | 9 | 1
CN(C)CCc1cc2c(c3c1ccc1ccccc13)OCO2 | 75* | 3
CSc1ncccc1C(=O)OCc1ccccc1 | 49* | 2
COCCn1ccc2nc(C)c(C(=O)Nc3ccc4c(c3)OCCO4)cc2c1=O | 1 | 4
